PubChem BioAssay (NCATS)
Values joined by “and” are separate entries in the source; they are usually repeats but may differ in a detail not shown here. Identical values can stand only once. Inconclusive results are not listed. Where a call stands in place of a potency, no number is given. Active and inactive are the calls of the source. Unless noted, the call rests on the fitted dose curve; in most records, active means well fitted curve in the direction sought with a large enough effect; inconclusive means small, poorly fitted or top-dose-only effect, or another doubt; inactive means no such curve, though single readings can be large; an effect the other way counts as inactive or inconclusive.

Assays:
[1] = Primary qHTS for inhibitors of La Crosse Virus (LACV) - induced cell death in SH-SY5Y cells (AID 1508616);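 further: top concentration of the series differs between compounds; higher means more rescue of cells from virus-induced death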
Summary of the method: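 Protection against LACV-induced cell death is scored in SH-SY5Y cells exposed to compounds and virus (0.01 MOI) for 6 days. Data normalized to virus-infected DMSO wells and virus-free DMSO wells.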

[2] = molecular target: Calcium and integrin-binding protein 1 (Homo sapiens) (UniProt Q99828); experiment: Primary qHTS for Identification of Calcium Integrin Binding Protein 1 (CIB1) Competitor (AID 1508620);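 further: GST tagged CIB1 binding a fluorescein labelled alphaIIb integrin peptide tracer; top concentration of the series differs between compounds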
Summary of the method: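 CIB1-GST (1 uM final) and compound incubated 15 min at room temperature before adding FITC-alphaIIb peptide tracer (100 nM final). Competition for binding read by fluorescence polarization (ex 480, em 540) after another 15 min at room temperature.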

[3] = Primary qHTS for small molecule stabilizers of the endoplasmic reticulum resident proteome: Secreted ER Calcium Modulated Protein (SERCaMP) assay (AID 1508630)
Summary of the method: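 GLuc-SERCaMP-expressing SH-SY5Y cells, pretreated 16 h with compound, are challenged with thapsigargin to empty ER calcium stores; after 4 h, coelenterazine is added directly to the medium and luminescence is imaged.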

[4] = A High-Content qHTS Against Drug Library for the Identification of Small Molecules that Inhibit DYT1 Early Onset Primary Dystonia-Associated Cell Pathology (AID 1645839; calls by dose curve; further: potency means the concentration at half of the fitted maximal effect)
Summary of the method: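 In this high-content image screen, delE TorsinA mislocalization in inducible Flp-In 293 cells is scored as %pathology, with cell count serving as the counterscreen. Compound exposure lasts 48 h under tetracycline induction in reduced-serum medium.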

[5] = molecular target: Cytochrome P450 2D6 (Homo sapiens) (UniProt P10635); experiment: Cytochrome P450 family 2 subfamily D member 6 (CYP2D6) small molecule antagonists: luciferase biochemical (cell-free) qHTS assay (AID 1645840; active means well fitted curve in the direction sought with a large enough effect in the repeat runs; an effect the other way counts as inactive or inconclusive; further: nearly all actives have a fitted effect of over 55% in size; further: potency means the concentration at half of the fitted maximal effect)
Summary of the method: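 P450-Glo luminescent screen: recombinant CYP2D6 enzyme–proluciferin substrate mix preincubated with compound 10 min at room temperature, then NADPH regeneration added for 1 h at room temperature. Detection reagent added for 20 min; luciferin light read as relative luminescence units.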

[6] = molecular target: Cytochrome P450 2C9 (Homo sapiens) (UniProt P11712); experiment: Cytochrome P450 family 2 subfamily C member 9 (CYP2C9) small molecule antagonists: luciferase biochemical (cell-free) qHTS assay (AID 1645842; active means well fitted curve in the direction sought with a large enough effect in the repeat runs; an effect the other way counts as inactive or inconclusive; further: nearly all actives have a fitted effect of over 55% in size; further: potency means the concentration at half of the fitted maximal effect)
Summary of the method: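 Luminescence, after 20 min with luciferin detection reagent, reflected CYP2C9 turnover during a 1 h NADPH-driven reaction at 37C. Enzyme-substrate mix contained 0.4% bovine serum albumin and was preincubated with compound 10 min at room temperature.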

[7] = Validation qHTS assay for inhibitors of Activation Induced Cytidine Deaminase (AID): UDG Counterscreen signal (AID 1347427)
Summary of the method: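 Counterscreen read of UDG activity (2 U/mL, 4/3x) in the FRET deamination format with AID (1 uM, 4/3x), DJC20/DJC23 substrates (250 nM, 4x), 4 h at room temperature. NaOH stop, fluorescence at 560 ex/665 em.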

[8] = molecular target: Single-stranded DNA cytosine deaminase (Homo sapiens) (UniProt Q9GZX7); experiment: Validation qHTS assay for inhibitors of Activation Induced Cytidine Deaminase (AID): AID signal (AID 1347429)
Summary of the method: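 Fluorescence at 540 nm excitation and 590 nm emission reports ssDNA cytosine deamination by AID, with UDG in the same well. Compound-treated reactions ran 4 hr at room temperature with DJC20/DJC23 substrate, followed by 30 min NaOH treatment.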

[9] = molecular target: Calcium and integrin-binding protein 1 (Homo sapiens) (UniProt Q99828); experiment: Validation qHTS for Identification of Calcium Integrin Binding protein 1 (CIB1) Competitor (AID 1508618)
Summary of the method: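 Displacement of FITC-alphaIIb peptide (100 nM) from CIB1-GST (1 uM) is monitored by polarization in quantitative HTS format; buffer carries 5 mM CaCl2 and 125 mM NaCl at pH 7.4, incubations are at room temperature.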

Papain (Carica papaya) = Papain (Carica papaya) (UniProt P00784); experiment: Primary qHTS assay for inhibitors of the protease papain (AID 1645873);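 further: papain turnover of Z-FR-AMC read as the AMC fluorescence gain over 10 min; series mostly up to about 50 µM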
[10] = molecular target: Protein phosphatase 1D (Homo sapiens) (UniProt O15297); experiment: RapidFire Mass Spectrometry qHTS Assay for Modulators of WT P53-Induced Phosphatase 1 (WIP1) (AID 1347424);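 further: amount of dephosphorylated VEPPL-S-QETFS peptide product formed by WIP1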; further: potency means the concentration at half of the fitted maximal effect
Summary of the method: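 10 nM WIP1 + cpd, 1 h RT; + 2 uM VEPPL-pS-QETFS, 5 min RT; stop 0.5% formic acid; labelled product standard 1 uM; RapidFire MS. Buffer 50 mM Tris pH 7.5, 30 mM MgCl2, 1 mM TCEP.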

[11] = Primary qHTS for inhibitors of nuclear receptor binding SET domain protein 2 (NSD2) in an isogenic RCH-ACV NSD2 p.E1099K mutant (9B) (AID 1645876); further: nearly all actives have a fitted effect of over 70% in size; further: potency means the concentration at half of the fitted maximal effect
[12] = Primary qHTS for inhibitors of nuclear receptor binding SET domain protein 2 (NSD2) in an RCH-ACV wild type WT cells (2C) (AID 1645877); further: nearly all actives have a fitted effect of over 70% in size; further: potency means the concentration at half of the fitted maximal effect
[13] = molecular target: Cytochrome P450 3A4 (Homo sapiens) (UniProt P08684); experiment: Cytochrome P450 family 3 subfamily A member 4 (CYP3A4) small molecule antagonists: luciferase qHTS assay (AID 1645841; active means well fitted curve in the direction sought with a large enough effect in the repeat runs; an effect the other way counts as inactive or inconclusive; further: nearly all actives have a fitted effect of over 45% in size; further: potency means the concentration at half of the fitted maximal effect)
Summary of the method: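 Luminescent CYP3A4 activity readout: compounds plus enzyme-substrate mix 10 min at room temperature, reaction started with NADPH regenerating system for 1 h, stopped with detection reagent, read after 20 min. Ketoconazole served as control.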

[14] = molecular target: Rap guanine nucleotide exchange factor 3 (Homo sapiens) (UniProt O95398); experiment: Confirmatory qHTS for antagonist of cAMP-regulated guanine nucleotide exchange factor 3 (EPAC1) (AID 1645880); further: potency means the concentration at half of the fitted maximal effect; nearly all actives have a fitted effect of over 55% in size
Summary of the method: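 Nucleotide exchange uses 100 nM EPAC1, 250 nM RAP1B-BODIPY-GDP and 50 uM GDP, with compounds in a concentration-titration series. After 5 min at room temperature, fluorescence (480 nm ex/540 nm em) is read every 5 min for 30 min. Data are normalized to control ATA and DMSO.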

[15] = Counterscreen qHTS for small molecule stabilizers of the endoplasmic reticulum resident proteome: GLuc-NoTag assay (AID 1508627);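 further: SH-SY5Y cells given compound then 100 nM thapsigargin to empty ER calcium; series mostly up to about 76 µM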
Summary of the method: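 Luminescence of Gaussia luciferase secreted into the medium (coelenterazine, 0.07x final, unlysed cells) was the read-out. Human SH-SY5Y neuroblastoma cells constitutively secreting untagged GLuc received compound for 19 h, then 100 nM thapsigargin for 4 h.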

Single-stranded DNA cytosine deaminase (Homo sapiens), sequence (Q9GZX7 whole entry, looked up): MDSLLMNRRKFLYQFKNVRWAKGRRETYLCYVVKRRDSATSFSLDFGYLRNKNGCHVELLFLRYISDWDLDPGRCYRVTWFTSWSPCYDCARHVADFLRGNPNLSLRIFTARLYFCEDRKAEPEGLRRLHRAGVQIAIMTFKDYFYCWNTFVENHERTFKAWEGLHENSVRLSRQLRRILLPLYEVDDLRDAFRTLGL
Papain (Carica papaya), sequence (P00784 whole entry, looked up): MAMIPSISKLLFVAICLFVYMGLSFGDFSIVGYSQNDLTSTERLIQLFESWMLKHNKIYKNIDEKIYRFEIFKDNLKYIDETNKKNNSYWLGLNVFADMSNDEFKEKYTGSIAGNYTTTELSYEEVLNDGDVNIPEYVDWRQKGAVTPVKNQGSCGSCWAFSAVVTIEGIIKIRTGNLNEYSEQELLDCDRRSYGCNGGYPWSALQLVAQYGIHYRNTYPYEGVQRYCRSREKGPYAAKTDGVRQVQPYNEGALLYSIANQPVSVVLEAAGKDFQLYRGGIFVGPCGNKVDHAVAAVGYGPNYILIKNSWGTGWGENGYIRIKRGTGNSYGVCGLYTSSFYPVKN
Cytochrome P450 2D6 (Homo sapiens), sequence (P10635 whole entry, looked up): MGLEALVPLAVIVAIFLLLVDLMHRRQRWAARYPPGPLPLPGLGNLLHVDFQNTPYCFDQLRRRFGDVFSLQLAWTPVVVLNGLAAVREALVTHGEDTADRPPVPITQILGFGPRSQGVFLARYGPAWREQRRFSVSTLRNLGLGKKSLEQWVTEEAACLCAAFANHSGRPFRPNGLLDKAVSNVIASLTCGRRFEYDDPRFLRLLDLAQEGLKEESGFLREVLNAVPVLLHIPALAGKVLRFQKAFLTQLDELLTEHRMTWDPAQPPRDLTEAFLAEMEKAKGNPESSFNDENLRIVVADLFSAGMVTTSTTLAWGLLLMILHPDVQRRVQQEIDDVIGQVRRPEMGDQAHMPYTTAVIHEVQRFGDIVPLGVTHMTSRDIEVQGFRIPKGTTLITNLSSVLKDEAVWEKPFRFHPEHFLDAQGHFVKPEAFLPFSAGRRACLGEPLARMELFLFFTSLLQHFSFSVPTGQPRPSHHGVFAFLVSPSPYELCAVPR
Cytochrome P450 2C9 (Homo sapiens), sequence (P11712 whole entry, looked up): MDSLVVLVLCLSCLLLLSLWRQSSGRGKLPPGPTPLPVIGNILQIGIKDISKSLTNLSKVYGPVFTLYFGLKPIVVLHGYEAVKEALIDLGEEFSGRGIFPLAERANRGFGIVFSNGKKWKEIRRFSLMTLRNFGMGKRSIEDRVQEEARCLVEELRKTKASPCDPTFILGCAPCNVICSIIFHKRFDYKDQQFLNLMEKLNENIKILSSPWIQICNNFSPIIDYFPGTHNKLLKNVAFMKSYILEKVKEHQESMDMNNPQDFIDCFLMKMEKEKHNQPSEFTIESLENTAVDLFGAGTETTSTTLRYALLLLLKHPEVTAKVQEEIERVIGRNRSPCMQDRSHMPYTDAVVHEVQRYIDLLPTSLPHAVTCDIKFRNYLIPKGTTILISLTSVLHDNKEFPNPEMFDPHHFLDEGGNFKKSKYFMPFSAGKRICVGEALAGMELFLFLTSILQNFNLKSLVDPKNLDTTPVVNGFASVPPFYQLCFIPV
Protein phosphatase 1D (Homo sapiens), sequence (O15297 whole entry, looked up): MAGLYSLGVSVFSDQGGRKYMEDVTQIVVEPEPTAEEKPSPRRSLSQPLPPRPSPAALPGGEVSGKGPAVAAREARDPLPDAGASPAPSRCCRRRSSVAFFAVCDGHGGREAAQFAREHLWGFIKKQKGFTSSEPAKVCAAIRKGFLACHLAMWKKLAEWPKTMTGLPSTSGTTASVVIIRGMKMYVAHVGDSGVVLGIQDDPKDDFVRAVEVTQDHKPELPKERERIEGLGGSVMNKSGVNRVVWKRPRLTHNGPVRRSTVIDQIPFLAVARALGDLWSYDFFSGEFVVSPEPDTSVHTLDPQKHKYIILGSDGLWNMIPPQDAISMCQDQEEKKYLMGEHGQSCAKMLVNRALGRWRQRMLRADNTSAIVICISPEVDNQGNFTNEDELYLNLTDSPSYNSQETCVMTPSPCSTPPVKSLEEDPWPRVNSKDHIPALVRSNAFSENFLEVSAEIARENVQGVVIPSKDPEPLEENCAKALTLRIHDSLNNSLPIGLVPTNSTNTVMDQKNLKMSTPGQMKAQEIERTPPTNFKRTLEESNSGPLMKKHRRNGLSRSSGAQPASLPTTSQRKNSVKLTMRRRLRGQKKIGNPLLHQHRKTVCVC
Calcium and integrin-binding protein 1 (Homo sapiens), sequence (Q99828 whole entry, looked up): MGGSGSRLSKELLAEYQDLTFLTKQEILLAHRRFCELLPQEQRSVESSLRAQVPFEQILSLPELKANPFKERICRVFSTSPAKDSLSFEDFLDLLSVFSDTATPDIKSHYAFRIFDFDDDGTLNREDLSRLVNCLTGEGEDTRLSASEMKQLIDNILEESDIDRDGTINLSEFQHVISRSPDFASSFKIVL
Rap guanine nucleotide exchange factor 3 (Homo sapiens), sequence (O95398 whole entry, looked up): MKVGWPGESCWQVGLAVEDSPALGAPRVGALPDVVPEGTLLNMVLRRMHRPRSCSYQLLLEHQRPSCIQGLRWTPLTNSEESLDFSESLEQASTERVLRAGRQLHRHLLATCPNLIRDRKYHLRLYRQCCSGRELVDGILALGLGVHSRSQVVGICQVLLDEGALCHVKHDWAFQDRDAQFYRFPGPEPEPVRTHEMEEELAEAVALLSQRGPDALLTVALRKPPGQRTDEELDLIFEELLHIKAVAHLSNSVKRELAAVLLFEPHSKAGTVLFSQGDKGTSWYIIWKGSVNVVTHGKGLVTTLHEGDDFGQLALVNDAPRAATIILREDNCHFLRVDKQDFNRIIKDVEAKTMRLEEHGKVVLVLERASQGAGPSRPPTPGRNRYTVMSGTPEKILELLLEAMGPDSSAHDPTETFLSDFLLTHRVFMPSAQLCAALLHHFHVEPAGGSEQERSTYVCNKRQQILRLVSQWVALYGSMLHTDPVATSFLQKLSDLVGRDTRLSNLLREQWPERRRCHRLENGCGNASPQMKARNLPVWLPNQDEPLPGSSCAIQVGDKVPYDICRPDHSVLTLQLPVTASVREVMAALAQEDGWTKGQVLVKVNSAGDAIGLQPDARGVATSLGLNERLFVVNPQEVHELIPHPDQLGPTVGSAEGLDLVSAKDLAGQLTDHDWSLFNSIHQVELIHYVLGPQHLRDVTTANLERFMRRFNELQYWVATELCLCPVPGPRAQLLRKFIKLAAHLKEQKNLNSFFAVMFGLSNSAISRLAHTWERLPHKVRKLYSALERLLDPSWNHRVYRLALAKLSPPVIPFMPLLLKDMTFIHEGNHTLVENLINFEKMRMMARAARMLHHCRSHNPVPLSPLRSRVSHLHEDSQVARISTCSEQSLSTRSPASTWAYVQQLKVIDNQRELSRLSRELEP
Cytochrome P450 3A4 (Homo sapiens), sequence (P08684 whole entry, looked up): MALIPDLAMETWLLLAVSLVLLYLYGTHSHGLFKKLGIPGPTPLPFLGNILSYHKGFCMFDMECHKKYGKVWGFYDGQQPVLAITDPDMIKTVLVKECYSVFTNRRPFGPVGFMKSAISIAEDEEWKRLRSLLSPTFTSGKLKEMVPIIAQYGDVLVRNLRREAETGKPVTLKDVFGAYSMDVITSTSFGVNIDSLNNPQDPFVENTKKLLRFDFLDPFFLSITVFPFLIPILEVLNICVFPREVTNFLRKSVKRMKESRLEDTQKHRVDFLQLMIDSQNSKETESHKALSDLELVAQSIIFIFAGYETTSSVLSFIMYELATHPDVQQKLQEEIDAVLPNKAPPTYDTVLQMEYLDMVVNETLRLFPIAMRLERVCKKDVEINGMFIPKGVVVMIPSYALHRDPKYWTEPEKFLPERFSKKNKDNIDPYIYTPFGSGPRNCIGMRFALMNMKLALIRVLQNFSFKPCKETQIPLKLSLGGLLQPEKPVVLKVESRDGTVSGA

CC(=O)OCC1=C(C(=O)O)N2C(=O)[C@@H](NC(=O)CSc3ccncc3)[C@H]2SC1
outcome [1]: inactive | Potency [2]: inactive | Potency [3]: inactive | Potency [4]: inactive | Potency [5]: 13.8 µM (active) | Potency [6]: 11 µM (active)

NC(N)=NCc1cccc(I)c1
outcome [7]: inactive | outcome [8]: inactive | outcome [1]: inactive | outcome [9]: inactive | Potency [3]: inactive | outcome (Papain (Carica papaya)): inactive

CC(=O)N[C@@H](CCC(=O)O)C(=O)O
Potency [10]: inactive | outcome [1]: inactive | Potency [2]: inactive | Potency [4]: inactive | Potency [5]: inactive | Potency [6]: inactive | Potency [11]: inactive | Potency [12]: inactive

CCOC(=O)[C@H](CCc1ccccc1)N[C@@H](C)C(=O)N1[C@H](C(=O)O)C[C@H]2CCCC[C@@H]21
outcome [7]: inactive | outcome [8]: inactive | outcome [1]: inactive | outcome [9]: inactive | Potency [3]: inactive | outcome (Papain (Carica papaya)): inactive

CCc1nn(CCCN2CCN(c3cccc(Cl)c3)CC2)c(=O)n1CCOc1ccccc1
Potency [10]: inactive | outcome [1]: inactive | Potency [2]: inactive | Potency [6]: inactive

c1ccc(-c2nc[nH]c2-c2ccccc2)cc1
Potency [10]: inactive | outcome [1]: inactive | Potency [3]: inactive | Potency [4]: inactive | Potency [6]: inactive

NC(N)=NN=C(/C=C/c1ccc([N+](=O)[O-])o1)/C=C/c1ccc([N+](=O)[O-])o1
outcome [1]: inactive | Potency [3]: inactive | Potency [4]: 1 µM (active) | Potency [5]: 2.75 µM (active) | Potency [6]: 15.5 µM (active) | Potency [11]: 668 nM (active) | Potency [12]: 531 nM (active)

O=C(Nc1ccc([N+](=O)[O-])cc1)Nc1ccc([N+](=O)[O-])cc1
Potency [10]: inactive | outcome [1]: inactive | Potency [2]: inactive | Potency [4]: inactive | Potency [5]: inactive | Potency [6]: inactive | Potency [11]: inactive | Potency [12]: inactive

NS(=O)(=O)c1cc2c(cc1Cl)NC(CC1CCCC1)NS2(=O)=O (centres undefined)
outcome [1]: inactive | Potency [2]: inactive | Potency [3]: inactive | Potency [4]: inactive | Potency [6]: inactive | Potency [11]: inactive | Potency [12]: inactive

C=C1c2cccc(O)c2C(O)=C2C(=O)[C@]3(O)C(O)=C(C(N)=O)C(=O)[C@@H](N(C)C)[C@@H]3[C@@H](O)[C@H]12
Potency [10]: 28.2 µM (active) | outcome [1]: inactive | Potency [3]: inactive | Potency [4]: inactive | Potency [13]: inactive | Potency [6]: inactive | Potency [11]: inactive | Potency [14]: 47.8 µM (active)

O=C1OC2(c3ccccc31)c1cc(Br)c(O)c(Br)c1Oc1c2cc(Br)c(O)c1Br
outcome [1]: inactive | Potency [2]: inactive | Potency [15]: inactive | Potency [13]: 17.4 µM (active) | Potency [6]: 12.3 µM (active)

CC1CCc2c(N3CCC(O)CC3)c(F)cc3c(=O)c(C(=O)O)cn1c23 (centres undefined)
Potency [10]: inactive | outcome [1]: inactive | Potency [2]: inactive | Potency [4]: inactive | Potency [5]: inactive | Potency [6]: inactive | Potency [11]: inactive | Potency [12]: inactive

CN=C(N)NCCC[C@H](N)C(=O)O
outcome [7]: inactive | outcome [8]: inactive | outcome [1]: inactive | outcome [9]: inactive | Potency [3]: inactive | outcome (Papain (Carica papaya)): inactive

NS(=O)(=O)c1ccc(Cl)c(S(N)(=O)=O)c1
Potency [10]: inactive | outcome [1]: inactive | Potency [3]: inactive | Potency [4]: inactive | Potency [5]: inactive | Potency [6]: inactive | Potency [11]: inactive | Potency [12]: inactive

O=C(CCN1CCN2CCCC2C1)N1c2ccccc2Sc2ccc(Cl)cc21 (centres undefined)
Potency [10]: inactive | outcome [1]: inactive | Potency [4]: inactive | Potency [5]: 6.74 µM (active) | Potency [6]: inactive

N/C(=N\N=C\c1ccc(Cl)cc1)N/N=C/c1ccc(Cl)cc1
Potency [10]: inactive | outcome [1]: inactive | Potency [3]: inactive | Potency [5]: 15.5 µM (active) | Potency [6]: 13.8 µM (active) | Potency [11]: inactive | Potency [12]: inactive

O=c1[nH]c(=O)n([C@H]2C[C@H](O)[C@@H](CO)O2)cc1F
Potency [10]: inactive | Potency [2]: inactive | Potency [3]: inactive | Potency [5]: inactive | Potency [6]: inactive | Potency [11]: 13.3 nM (active) and 29.5 nM (active) | Potency [12]: 8.4 nM (active) and 46.8 nM (active)

CCC(Cc1c(I)cc(I)c(N)c1I)C(=O)O (centres undefined)
outcome [1]: inactive | Potency [2]: inactive | Potency [4]: inactive | Potency [5]: 15.5 µM (active) | Potency [11]: inactive | Potency [12]: inactive

CCN(CC)CCOC(=O)C1(c2ccccc2)CCCC1
Potency [10]: inactive | outcome [1]: inactive | Potency [2]: inactive | Potency [4]: inactive | Potency [6]: inactive | Potency [11]: inactive | Potency [12]: inactive

CC(C)=CCOc1ccc(/C=C/C(=O)c2ccc(OCC=C(C)C)cc2OCC(=O)O)cc1
Potency [10]: inactive | outcome [1]: inactive | Potency [3]: inactive | Potency [6]: 15.5 µM (active) | Potency [14]: 49.8 µM (active)
